According to paper PMC4336329 (PLoS ONE, 2015):
Among all 310,000 compounds or so, about 14,000 (4.5%) showed an effect of 50% or more. The effect is printed as a negative number. What follows is part of a selection rich in strong results, with near analogues and random picks from the rest.

target: human ether-à-go-go-related gene (hERG) potassium channel (human, UniProt Q12809); assay: primary screen, population patch clamp on CHO cells stably expressing hERG; higher = less effect of the substance
Sequence (Q12809 whole entry, looked up): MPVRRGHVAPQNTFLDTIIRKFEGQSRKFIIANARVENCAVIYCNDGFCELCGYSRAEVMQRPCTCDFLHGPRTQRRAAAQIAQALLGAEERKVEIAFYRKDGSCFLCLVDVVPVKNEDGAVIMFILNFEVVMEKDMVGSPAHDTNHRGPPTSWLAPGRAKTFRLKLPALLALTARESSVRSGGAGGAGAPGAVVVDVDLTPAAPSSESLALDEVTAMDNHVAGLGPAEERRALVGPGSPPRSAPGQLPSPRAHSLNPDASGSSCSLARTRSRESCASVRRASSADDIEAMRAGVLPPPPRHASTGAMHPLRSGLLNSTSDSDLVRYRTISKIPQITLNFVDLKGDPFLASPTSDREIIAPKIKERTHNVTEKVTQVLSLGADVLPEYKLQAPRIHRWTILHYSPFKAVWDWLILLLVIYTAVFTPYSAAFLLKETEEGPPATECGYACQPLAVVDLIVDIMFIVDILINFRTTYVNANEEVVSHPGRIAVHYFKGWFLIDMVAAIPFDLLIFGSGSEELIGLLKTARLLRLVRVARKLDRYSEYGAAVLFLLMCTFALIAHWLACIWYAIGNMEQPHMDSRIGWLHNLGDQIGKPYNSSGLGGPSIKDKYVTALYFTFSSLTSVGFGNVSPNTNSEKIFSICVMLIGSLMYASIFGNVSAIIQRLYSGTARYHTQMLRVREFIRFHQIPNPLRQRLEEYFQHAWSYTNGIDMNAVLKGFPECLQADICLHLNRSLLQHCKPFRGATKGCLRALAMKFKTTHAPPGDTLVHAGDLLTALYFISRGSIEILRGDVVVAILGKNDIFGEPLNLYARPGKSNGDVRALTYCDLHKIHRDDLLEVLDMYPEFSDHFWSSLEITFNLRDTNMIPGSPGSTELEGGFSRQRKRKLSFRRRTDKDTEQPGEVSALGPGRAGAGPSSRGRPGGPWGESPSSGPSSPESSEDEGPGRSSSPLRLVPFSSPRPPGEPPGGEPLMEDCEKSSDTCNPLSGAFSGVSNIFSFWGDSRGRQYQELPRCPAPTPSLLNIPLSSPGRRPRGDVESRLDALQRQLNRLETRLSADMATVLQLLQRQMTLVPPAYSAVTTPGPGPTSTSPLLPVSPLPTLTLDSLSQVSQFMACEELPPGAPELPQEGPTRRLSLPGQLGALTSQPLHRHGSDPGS
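Also: peak tail current of the secondary pulse compared with the same well before compound.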

Compound | hERG current change (%, negative = inhibition) at 10uM
CCN(CC)CCCN(C(=O)c1ccc(F)cc1)c1nc(-c2ccc(OC)cc2)cs1 | -75.1%
Nc1nc(Cl)cc(Oc2ccc(Cl)cc2)n1 | 9.29%
CC1(C)CC(=O)c2cc(C(=O)NCc3ccco3)c(=O)n(-c3ccc(Cl)cc3)c2C1 | -22.2%
Cc1ccc(-c2ccc(/C=N/c3ncn[nH]3)o2)cc1Cl | 11.6%
CC(CC(=O)NC1CCCCC1)S(=O)(=O)c1ccc2c(c1)NC(=O)CO2 (centres unmarked) | 5.72%
CC(C)(CNC(=O)COc1ccccc1Cc1ccccc1)N1CCOCC1 | -55.6%
CN(CCC#N)C(=O)COC(=O)c1ccc(Cl)c(S(=O)(=O)N(C)c2ccccc2)c1 | -58.2%
C=CCO/N=C/C1C(=O)CC(C)(C)CC1=O | 10.9%
Nc1ccc(C(=O)N2CCN(S(=O)(=O)c3ccc(Br)cc3)CC2)cc1[N+](=O)[O-] | -26.9%
Cc1csc2nc(CSc3nc4ccccc4o3)c(Br)n12 | 7.03%
CCN(CC(=O)Nc1ccc(OC)cc1)C(=O)CSCC(=O)Nc1ccc(C)cc1 | -23.5%
COc1ccc(S(=O)(=O)N2CCCC(C(F)(F)F)C2)cc1 (centres unmarked) | 10.2%
CCOC(=O)Cn1c(C)nc2c(C(=O)OCC)sc(C)c2c1=O | -5%
Cc1ccccc1NC(=O)c1ccc2ccccc2c1 | -8.12%
CCn1c(COc2ccc(=O)n(-c3ccccc3)n2)nnc1SCc1cccc(OC)c1 | -39.1%
Cc1cc(CN2CCC(n3nccc3NC(=O)c3ccccc3C)CC2)n[nH]1 | -38%
NC(=O)C1CCN(C(=O)c2cc3c(s2)CCCCC3)CC1 | -6.51%
O=C(CN1CCN(c2ccc(F)cc2)CC1)N1CCOCC1 | 12.9%
O=C(CSc1nc2nccnc2c(=O)n1Cc1cccs1)Nc1ccccc1 | -74.9%
CC(C)c1nc2cc(C(=O)N(C)Cc3ccc(F)cc3)ccc2o1 | 1.04%
CCC1C(=O)NCCN1C(=O)CCc1nnc(CCc2ccc(OC)cc2)o1 (centres unmarked) | 21.9%
O=C(NCCNC(=O)c1ccccc1Br)c1ccccc1Br | 8.51%
CCOC(=O)c1cc2c(=O)n3ccccc3nc2n(CCOC)c1=NC(=O)c1c(-c2c(F)cccc2Cl)noc1C | 2%
COc1cccc(Nc2cc(C)nc3nc(C)nn23)c1 | -12.8%
Cc1ccc2oc(=O)c3cnn(CC(=O)NCCc4ccsc4)c3c2c1 | -12.2%
N#Cc1ccc(Cn2ccnc2C(=O)Nc2ccccc2)cc1 | -87%
